Measured values as given in PubChem BioAssay AID624481 (The Scripps Research Institute Molecular Screening Center, 2012).

Target: Prolyl endopeptidase-like (Mus musculus) (UniProt Q8C167)
Test: mouse PREPL enzyme inhibition by screening hits – biochemical, gel-based competitive ABPP, fluorescence, HTS hits, PREPL inhibitor project (AID 624481)
Details: purified mouse PREPL, at 20 µM, active compounds read high; in the data active means inhibition above about 50%; inactive means the rest

Prolyl endopeptidase-like (Mus musculus), sequence (Q8C167 whole entry, looked up): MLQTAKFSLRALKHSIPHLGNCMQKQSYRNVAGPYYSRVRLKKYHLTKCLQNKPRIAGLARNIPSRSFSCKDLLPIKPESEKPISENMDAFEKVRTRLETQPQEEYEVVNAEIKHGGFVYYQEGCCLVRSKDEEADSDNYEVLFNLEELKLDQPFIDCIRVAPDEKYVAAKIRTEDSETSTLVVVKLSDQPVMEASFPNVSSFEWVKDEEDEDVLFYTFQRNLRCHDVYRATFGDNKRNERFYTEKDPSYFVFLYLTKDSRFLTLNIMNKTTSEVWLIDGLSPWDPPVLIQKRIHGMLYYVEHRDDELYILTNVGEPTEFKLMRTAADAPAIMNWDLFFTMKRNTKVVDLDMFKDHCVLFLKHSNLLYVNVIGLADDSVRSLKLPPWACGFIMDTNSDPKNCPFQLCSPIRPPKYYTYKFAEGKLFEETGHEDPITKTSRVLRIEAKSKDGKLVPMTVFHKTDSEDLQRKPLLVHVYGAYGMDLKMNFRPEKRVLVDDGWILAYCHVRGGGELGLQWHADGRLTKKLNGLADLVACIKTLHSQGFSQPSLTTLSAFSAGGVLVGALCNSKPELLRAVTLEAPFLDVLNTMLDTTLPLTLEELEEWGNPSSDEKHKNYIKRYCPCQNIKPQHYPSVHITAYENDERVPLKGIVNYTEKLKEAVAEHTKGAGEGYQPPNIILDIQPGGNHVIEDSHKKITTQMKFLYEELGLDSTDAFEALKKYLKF

inhibition, inactive:
COc1ccc(N2CCN(c3nc4c(c(=O)n(C)c(=O)n4C)n3Cc3ccccc3)CC2)cc1 -47%
Cc1cc(NN=Cc2ccc(O)cc2)c2cccc(C)c2n1 1%
CC[C@@H](C)[C@@H]1CN([C@@H](C)CN2CCC[C@H]2CN2C(N)=NC[C@H]2C(C)C)C(=N)N1CCc1ccc(Cl)c(Cl)c1 -48%
CCC[C@@H](CN1CCC[C@H]1CN1C(N)=NC[C@@H]1Cc1ccccc1)N1C[C@@H]([C@H](C)CC)N(CCCC2CCCC2)C1=N 9%
CN(C)c1ccc(C(CN)c2c[nH]c3ccccc23)cc1 (stereo not given) -86%
